# Source: PubChem BioAssay (NCI)
# About 79,000 compounds went through this panel and 15% of them were active in at least one assay; those are over-represented in the sample as a whole. Unmarked numbers belong to inactive results. Activity calls are given as the source filed them. No stated cut-off is given here; in the data, active means growth inhibition above about 70%; inactive means the rest.
# Legend:
# [1] = NCI Yeast Anticancer Drug Screen. Data for the rad52 strain (AID 147);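 further: 0% = growth of vehicle-treated control cultures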; conditions: S. cerevisiae rad52 mutant growth inhibition, active compounds read high
# Outline: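 Inhibition of yeast growth, referenced to vehicle controls, was the measured output for a strain with defective DNA damage repair.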
# [2] = NCI Yeast Anticancer Drug Screen. Data for the wt1 strain (AID 149);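 further: 0% = growth of vehicle-treated wt1 cultures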; conditions: S. cerevisiae wt1 strain (SPY 50644) growth inhibition, active compounds read high
# Outline: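 wt1 strain grown with compound or vehicle; inhibition taken from the growth difference.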
# [3] = NCI Yeast Anticancer Drug Screen. Data for the rad50EPP+ strain (AID 151);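 further: 0% = growth of vehicle-treated control cultures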; conditions: S. cerevisiae rad50 mutant strain, active compounds read high
# Outline: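 Genetically defined yeast (rad50EPP+, DNA damage repair alteration) is grown with compound, and inhibition of growth is expressed relative to vehicle-treated controls.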
# [4] = NCI Yeast Anticancer Drug Screen. Data for the rad50 strain (AID 155);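 further: 0% = growth of vehicle-only cultures of the same strain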; conditions: S. cerevisiae rad50 strain growth inhibition, active compounds read high
# Outline: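 DNA repair mutant yeast, compound exposure, growth read-out; inhibition is taken relative to vehicle.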
# [5] = NCI Yeast Anticancer Drug Screen. Data for the mec2-1 strain (AID 157); conditions: S. cerevisiae mec2-1 strain, active compounds read high
# Outline: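 Each compound was tested on mec2-1 yeast, a strain altered in DNA damage repair or cell cycle control. Growth inhibition is reported relative to vehicle.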
# [6] = NCI Yeast Anticancer Drug Screen. Data for the rad14 strain (AID 159);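 further: 0% = growth of vehicle-treated control cultures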; conditions: S. cerevisiae rad14 strain growth inhibition, active compounds read high
# Outline: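 DNA repair-defective yeast, compound-exposed; % growth inhibition derived by comparison with vehicle-treated controls.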
# [7] = NCI Yeast Anticancer Drug Screen. Data for the sgs1 mgt1 strain (AID 161);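 further: 0% = growth of cultures given vehicle only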; conditions: S. cerevisiae sgs1 mgt1 strain, active compounds read high
# Outline: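 Test agents were incubated with a DNA-repair-mutant yeast strain. Growth was then read and compared against vehicle-treated controls.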
# [8] = NCI Yeast Anticancer Drug Screen. Data for the CLN2oe strain (AID 163);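 further: 0% = growth of vehicle-only control cultures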; conditions: S. cerevisiae CLN2oe strain, active compounds read high
# Outline: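 First, the altered yeast strain was treated with each compound; second, its growth was measured; finally, inhibition was derived by comparison with vehicle controls.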
# [9] = NCI Yeast Anticancer Drug Screen. Data for the bub3 strain (AID 167); conditions: S. cerevisiae bub3 mutant strain, active compounds read high
# Outline: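 In this screen, a yeast mutant lacking normal mitotic checkpoint function is challenged with compound. Relative growth versus vehicle gives the inhibition value.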
# [10] = NCI Yeast Anticancer Drug Screen. Data for the wt2 strain (AID 169);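 further: 0% = growth of vehicle-treated yeast cultures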; conditions: S. cerevisiae wt2 strain growth inhibition, active compounds read high
# Outline: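 The panel's yeast strains carry defined changes in DNA repair or cell cycle genes. Each strain is grown with compound, and growth loss is scored relative to vehicle.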
# [11] = NCI Yeast Anticancer Drug Screen. Data for the mlh1 strain (AID 171);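 further: 0% = growth of vehicle-treated control cultures of the same strain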; conditions: S. cerevisiae mlh1 strain growth inhibition, active compounds read high
# Outline: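 Inhibition values reflect reduced yeast growth in the presence of compound, referenced to vehicle controls, using a strain chosen for its alteration in DNA repair or cell cycle control.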
# [12] = NCI Yeast Anticancer Drug Screen. Data for the sgs1 strain (AID 173);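 further: 0% = growth of vehicle-only control cultures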; conditions: S. cerevisiae sgs1 mutant, active compounds read high
# Outline: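 Vehicle-treated cultures served as reference for growth inhibition of a yeast strain altered in DNA damage repair or cell cycle control after compound exposure.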
# [13] = NCI Yeast Anticancer Drug Screen. Data for the mlh1 rad18 strain (AID 175); conditions: S. cerevisiae mlh1 rad18 strain growth inhibition, active compounds read high
# Outline: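 Inhibition values reflect reduced growth of mutant yeast versus vehicle-treated controls following compound exposure; the mutations affect DNA damage repair.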
# [14] = NCI Yeast Anticancer Drug Screen. Data for the rad18 strain (AID 177); conditions: S. cerevisiae rad18 mutant growth inhibition, active compounds read high
# Outline: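 Steps: expose repair-mutant yeast to compound; measure growth; express as inhibition relative to vehicle control.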
# [15] = at 5.0 µM (retest, dose inferred, filed as 0.5)
# [16] = at 50.0 µM (retest, dose inferred, filed as 5.0)
smiles,measurement,setting,value
COc1ccc2c(C)cc(N/N=C/c3sccc3C)nc2c1,growth inhibition,[1]; at 1.2 µM,-31%
same,growth inhibition,[1]; at 3.7 µM,-45%
same,growth inhibition,[1]; at 11.0 µM,-35%
same,growth inhibition,[1]; at 33.0 µM,29%
same,growth inhibition,[1]; at 100.0 µM,18%
same,growth inhibition,[2]; at 1.2 µM,-30%
same,growth inhibition,[2]; at 3.7 µM,-32%
same,growth inhibition,[2]; at 11.0 µM,-15%
same,growth inhibition,[2]; at 33.0 µM,63%
same,growth inhibition,[2]; at 100.0 µM,66%
same,growth inhibition,[3]; at 1.2 µM,-11%
same,growth inhibition,[3]; at 3.7 µM,-10%
same,growth inhibition,[3]; at 11.0 µM,-4%
same,growth inhibition,[3]; at 33.0 µM,24%
same,growth inhibition,[3]; at 100.0 µM,21%
same,growth inhibition,[4]; at 1.2 µM,-15%
same,growth inhibition,[4]; at 3.7 µM,-25%
same,growth inhibition,[4]; [15],22%
same,growth inhibition,[4]; at 11.0 µM,23%
same,growth inhibition,[4]; at 33.0 µM,80% (active)
same,growth inhibition,[4]; [16],92% (active)
same,growth inhibition,[4]; at 50.0 µM,68.5%
same,growth inhibition,[4]; at 100.0 µM,73% (active)
same,growth inhibition,[5]; at 1.2 µM,-22%
same,growth inhibition,[5]; at 3.7 µM,-28%
same,growth inhibition,[5]; [15],12%
same,growth inhibition,[5]; at 11.0 µM,-8%
same,growth inhibition,[5]; at 33.0 µM,57%
same,growth inhibition,[5]; [16],92% (active)
same,growth inhibition,[5]; at 50.0 µM,50%
same,growth inhibition,[5]; at 100.0 µM,46%
same,growth inhibition,[6]; at 1.2 µM,-53%
same,growth inhibition,[6]; at 3.7 µM,-27%
same,growth inhibition,[6]; at 11.0 µM,-10%
same,growth inhibition,[6]; at 33.0 µM,35%
same,growth inhibition,[6]; at 100.0 µM,31%
same,growth inhibition,[7]; [15],19%
same,growth inhibition,[7]; [16],8%
same,growth inhibition,[7]; at 50.0 µM,80.3% (active)
same,growth inhibition,[8]; at 1.2 µM,-6%
same,growth inhibition,[8]; at 3.7 µM,-9%
same,growth inhibition,[8]; at 11.0 µM,0%
same,growth inhibition,[8]; at 33.0 µM,65%
same,growth inhibition,[8]; at 100.0 µM,56%
same,growth inhibition,[9]; at 1.2 µM,-11%
same,growth inhibition,[9]; at 3.7 µM,10%
same,growth inhibition,[9]; [15],13%
same,growth inhibition,[9]; at 11.0 µM,-7%
same,growth inhibition,[9]; at 33.0 µM,88% (active)
same,growth inhibition,[9]; [16],-26%
same,growth inhibition,[9]; at 50.0 µM,45.1%
same,growth inhibition,[9]; at 100.0 µM,82% (active)
same,growth inhibition,[10]; at 1.2 µM,13%
same,growth inhibition,[10]; at 3.7 µM,-6%
same,growth inhibition,[10]; at 11.0 µM,24%
same,growth inhibition,[10]; at 33.0 µM,78% (active)
same,growth inhibition,[10]; at 100.0 µM,73% (active)
same,growth inhibition,[11]; at 1.2 µM,-27%
same,growth inhibition,[11]; at 3.7 µM,-5%
same,growth inhibition,[11]; at 11.0 µM,-7%
same,growth inhibition,[11]; at 33.0 µM,60%
same,growth inhibition,[11]; at 100.0 µM,56%
same,growth inhibition,[12]; at 1.2 µM,-34%
same,growth inhibition,[12]; at 3.7 µM,-37%
same,growth inhibition,[12]; at 11.0 µM,14%
same,growth inhibition,[12]; at 33.0 µM,88% (active)
same,growth inhibition,[12]; at 100.0 µM,78% (active)
same,growth inhibition,[13]; [15],27%
same,growth inhibition,[13]; [16],94% (active)
same,growth inhibition,[13]; at 50.0 µM,76.3% (active)
same,growth inhibition,[14]; at 1.2 µM,3%
same,growth inhibition,[14]; at 3.7 µM,-4%
same,growth inhibition,[14]; at 11.0 µM,6%
same,growth inhibition,[14]; at 33.0 µM,85% (active)
same,growth inhibition,[14]; at 100.0 µM,70% (active)
